Experimental data from PubChem BioAssay (NCATS).
Results filed as inconclusive are left out. Activity calls are given as the source filed them. The call rests on the fitted dose curve; in most records, active means well fitted curve in the direction sought with a large enough effect; inconclusive means small, poorly fitted or top-dose-only effect, or another doubt; inactive means no such curve, though single readings can be large; an effect the other way counts as inactive or inconclusive.

Experiments:
HaCat = test: Cytotoxic Profiling of Annotated Libraries Using Quantitative High-Throughput Screening (AID 1296008); conditions: Five cell lines viability, CellTiter-Glo ATP luminescence, 48-72 h; max response: hits give low values; further: nearly all actives have a fitted effect of over 60% in size
Outline: (§1)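 Cells exposed to compounds for 48 or 72 hr at 37 degrees Celsius. Viability read as ATP-coupled luminescence with CellTiter-Glo after 10 min at room temperature.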

KB-3-1 = test: as above; conditions: Five cell lines viability, CellTiter-Glo ATP luminescence, 48-72 h; max response: hits give low values
Outline: as §1

NIH3T3 = test: as above; conditions: Five cell lines viability, CellTiter-Glo ATP luminescence, 48-72 h; max response: hits give low values
Outline: as §1

C33A = test: Primary qHTS to identify gynecologic anti-cancer compounds using libraries of approved drugs and bioactive compounds (AID 1345084); conditions: Gynecologic cancer cell panel viability, ATPlite luminescence, 48 h; series mostly up to 57.5 µM; further: nearly all actives have a fitted effect of over 55% in size
Outline: (§2)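 Five-point cytotoxicity, 48 h drug exposure at 37 C, 5% CO2, on cells seeded 16 h beforehand. ATP content read by ATPlite luminescence.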

CAOV3 = test: as above; conditions: Gynecologic cancer cell panel viability, ATPlite luminescence, 48 h; series mostly up to 57.5 µM
Outline: as §2

CASKI = test: as above; conditions: Gynecologic cancer cell panel viability, ATPlite luminescence, 48 h; series mostly up to 57.5 µM
Outline: as §2

Es-2 = test: as above; conditions: Gynecologic cancer cell panel viability, ATPlite luminescence, 48 h; series mostly up to 57.5 µM
Outline: as §2

HeLa = test: as above; conditions: Gynecologic cancer cell panel viability, ATPlite luminescence, 48 h; series mostly up to 57.5 µM
Outline: as §2

Hek293T = test: as above; conditions: Gynecologic cancer cell panel viability, ATPlite luminescence, 48 h, control line for the selectivity index; series mostly up to 57.5 µM
Outline: as §2

JEG-3 = test: as above; conditions: Gynecologic cancer cell panel viability, ATPlite luminescence, 48 h; series mostly up to 57.5 µM
Outline: as §2

OV90 = test: as above; conditions: Gynecologic cancer cell panel viability, ATPlite luminescence, 48 h; series mostly up to 57.5 µM
Outline: as §2
On the % scale 0 is the no-effect control and ±100 the full control effect.

C=C[C@@](C)(O)CC/C=C(\C)C(=O)O[C@@H]1[C@@H]2O[C@]2(C)[C@H]2[C@H](O[C@@H]3O[C@H](CO)[C@@H](O)[C@H](O)[C@H]3O)OC=C[C@@]12O
inactive: max response (HaCat) -5.52% | max response (KB-3-1) -1.11% | max response (NIH3T3) 1.5% | Potency (C33A) | Potency (CAOV3) | Potency (CASKI) | Potency (Es-2) | Potency (HeLa) | Potency (Hek293T) | Potency (JEG-3) | Potency (OV90)

CC(C)(C)C(=O)CN1C(=O)[C@H](NC(=O)Nc2cccc(C(=O)O)c2)CN(C2CCCCC2)c2ccccc21
inactive: max response (HaCat) -3.07% | outcome (KB-3-1) | max response (NIH3T3) 1.3% | Potency (C33A) | Potency (CAOV3) | Potency (CASKI) | Potency (Es-2) | Potency (HeLa) | Potency (Hek293T) | Potency (JEG-3) | Potency (OV90)

C/C=C1\[C@H](OC2OC(COC3OC(CO)C(O)C(O)C3O)C(O)C(O)C2O)OC=C(C(=O)OC)[C@H]1CC(=O)OCCc1ccc(O)cc1 (stereo partly specified)
inactive: max response (HaCat) -0.414% | max response (KB-3-1) 2.72% | max response (NIH3T3) -38.2% | Potency (C33A) | Potency (CAOV3) | Potency (CASKI) | Potency (Es-2) | Potency (HeLa) | Potency (Hek293T) | Potency (JEG-3) | Potency (OV90)

CC(=O)c1c(O)cc(O[C@@H]2O[C@H](CO)[C@@H](O)[C@H](O)[C@H]2O)cc1O
inactive: max response (HaCat) -1.69% | outcome (KB-3-1) | max response (NIH3T3) 1.77% | Potency (C33A) | Potency (CAOV3) | Potency (CASKI) | Potency (Es-2) | Potency (HeLa) | Potency (Hek293T) | Potency (JEG-3) | Potency (OV90)

C[C@@H]1CC[C@]2(C(=O)O[C@@H]3O[C@H](CO)[C@@H](O)[C@H](O)[C@H]3O)CC[C@]3(C)C(=CCC4[C@@]5(C)C[C@@H](O)[C@H](O)[C@@](C)(C(=O)O[C@H]6[C@H](O)C[C@@]7(C)C(CC[C@]8(C)C7CC=C7[C@H]9[C@](C(=O)O[C@@H]%10O[C@H](CO)[C@@H](O)[C@H](O)[C@H]%10O)(CC[C@@H](C)[C@@]9(C)O)CC[C@]78C)[C@@]6(CO)C(=O)O)C5CC[C@]43C)[C@@H]2[C@]1(C)O (stereo partly specified)
inactive: max response (HaCat) -16.1% | outcome (KB-3-1) | max response (NIH3T3) 4.48% | activity change, negative = cytotoxicity (C33A) 2.44% [at 6.55 µM] | activity change, negative = cytotoxicity (CAOV3) 6.22% [at 6.55 µM] | activity change, negative = cytotoxicity (CASKI) 11.5% [at 6.55 µM] | activity change, negative = cytotoxicity (Es-2) -0.958% [at 6.55 µM] | activity change, negative = cytotoxicity (HeLa) -3.59% [at 6.55 µM] | activity change, negative = cytotoxicity (Hek293T) 2.04% [at 6.55 µM] | activity change, negative = cytotoxicity (JEG-3) -2.9% [at 6.55 µM] | activity change, negative = cytotoxicity (OV90) -0.495% [at 6.55 µM]

C=C1CCC2C(C)(C(=O)O)CCCC2(C)C1CCC(C)CC(=O)O (stereo unspecified)
inactive: max response (HaCat) 3.35% | max response (KB-3-1) -0.708% | max response (NIH3T3) -9.77% | Potency (C33A) | Potency (CAOV3) | Potency (CASKI) | Potency (Es-2) | Potency (HeLa) | Potency (Hek293T) | Potency (JEG-3) | Potency (OV90)

C=C1C[C@]23C[C@H]1CC[C@H]2[C@@]1(C)CCC[C@@]2(C)C(=O)O[C@@H]([C@@H]3O)[C@@H]12
inactive: max response (HaCat) -2.64% | outcome (KB-3-1) | max response (NIH3T3) -6.16% | Potency (C33A) | Potency (CAOV3) | Potency (CASKI) | Potency (Es-2) | Potency (HeLa) | Potency (Hek293T) | Potency (JEG-3) | Potency (OV90)

CN=C(N)NCCCCC/C=C(/C)CC(C)C1OC(=O)C(C)C(O)/C=C/C(C)C(O)CC(O)C(C)C(O)CCC(C)C(O)CC2(O)OC(CC(OC(=O)CC(=O)O)CC(O)CC(O)C(C)C(O)/C(C)=C/CCC1C)CC(O)C2O (stereo unspecified)
inactive: max response (HaCat) -0.878% | max response (KB-3-1) 1.79% | max response (NIH3T3) 1.75% | activity change, negative = cytotoxicity (C33A) 11.4% [at 11.6 µM] | activity change, negative = cytotoxicity (CAOV3) 12.9% [at 11.6 µM] | activity change, negative = cytotoxicity (CASKI) 9.88% [at 11.6 µM] | activity change, negative = cytotoxicity (Es-2) 0.226% [at 11.6 µM] | activity change, negative = cytotoxicity (HeLa) 3.51% [at 11.6 µM] | activity change, negative = cytotoxicity (Hek293T) 10.1% [at 11.6 µM] | activity change, negative = cytotoxicity (JEG-3) 16% [at 11.6 µM] | activity change, negative = cytotoxicity (OV90) 7.81% [at 11.6 µM]

CC12CCC3c4ccc(O)cc4CCC3C1CC(OC1OC(C(=O)O)C(O)C(O)C1O)C2O (stereo unspecified)
inactive: max response (HaCat) -15% | outcome (KB-3-1) | max response (NIH3T3) 4.17% | Potency (C33A) | Potency (CAOV3) | Potency (CASKI) | Potency (Es-2) | Potency (HeLa) | Potency (Hek293T) | Potency (JEG-3) | Potency (OV90)

C=CC1(C)C=C2CCC3C(C)(C)C(O[C@@H]4O[C@@H](CO)[C@H](O)[C@H]4O)CCC3(C)C2CC1O[C@@H]1O[C@H](C)[C@H](O)[C@H](O)[C@H]1O (stereo partly specified)
inactive: max response (HaCat) 4.85% | max response (KB-3-1) -11.1% | max response (NIH3T3) -6.13% | Potency (C33A) | Potency (CAOV3) | Potency (CASKI) | Potency (Es-2) | Potency (HeLa) | Potency (Hek293T) | Potency (JEG-3) | Potency (OV90)

CC(=O)c1ccc2c(c1)C(O)C(C(C)(C)O)O2 (stereo unspecified)
inactive: max response (HaCat) 1.04% | outcome (KB-3-1) | max response (NIH3T3) -18% | Potency (C33A) | Potency (CAOV3) | Potency (CASKI) | Potency (Es-2) | Potency (HeLa) | Potency (Hek293T) | Potency (JEG-3) | Potency (OV90)
